From publication PMC7862700, “An all-to-all approach to the identification of sequence-specific readers for epigenetic DNA modifications on cytosine”

Assays:
Experiment in all cases: DAPPL (digital affinity profiling via proximity ligation, sequencing); 10 mM Tris-HCl pH 7.5, 50 mM NaCl, 1 mM DTT, 4% glycerol, room temperature, 30 min; GST-TFs on glutathione beads, 16-mer random dsDNA library, 0.1% formaldehyde crosslink after washing; high values mean tight binding
FEV = target: T1, FEV (Homo sapiens, UniProt Q99581 1-238); details: protein: recombinant; tags: N-terminal GST; dsDNA, one strand shown
T1 sequence: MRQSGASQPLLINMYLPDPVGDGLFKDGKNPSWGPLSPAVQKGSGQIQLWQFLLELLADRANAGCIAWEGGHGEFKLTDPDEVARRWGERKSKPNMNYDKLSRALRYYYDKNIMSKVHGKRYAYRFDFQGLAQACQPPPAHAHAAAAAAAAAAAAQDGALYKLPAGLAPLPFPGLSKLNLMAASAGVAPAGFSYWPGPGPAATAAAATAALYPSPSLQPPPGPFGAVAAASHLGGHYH
How it was run: (§1)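 Each value of binding signal is a hexamer's read frequency for a factor divided by the same hexamer's frequency in the tag-only sample. Barcoded, bead-captured GST fusions of human transcription factors made in yeast were pooled with that sample and incubated with 200 nmole of a random double-stranded 16-mer DNA library in Tris/NaCl/DTT/glycerol buffer at room temperature for 30 min. Washing, 0.1% formaldehyde crosslinking, proximity ligation, PCR and Illumina NextSeq500 sequencing followed.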

ETV5 = ETV5 (Homo sapiens, UniProt P41161 1-510); details: protein: recombinant; tags: N-terminal GST; dsDNA, one strand shown
How it was run: as §1

HSF1 = HSF1 (Homo sapiens, UniProt Q00613 1-529); details: protein: recombinant; tags: N-terminal GST; chain copies: 3; dsDNA, one strand shown
How it was run: as §1

SPIC = target: T2, SPIC (Homo sapiens, UniProt Q8N5J4 1-248); details: protein: recombinant; tags: N-terminal GST; dsDNA, one strand shown
T2 sequence: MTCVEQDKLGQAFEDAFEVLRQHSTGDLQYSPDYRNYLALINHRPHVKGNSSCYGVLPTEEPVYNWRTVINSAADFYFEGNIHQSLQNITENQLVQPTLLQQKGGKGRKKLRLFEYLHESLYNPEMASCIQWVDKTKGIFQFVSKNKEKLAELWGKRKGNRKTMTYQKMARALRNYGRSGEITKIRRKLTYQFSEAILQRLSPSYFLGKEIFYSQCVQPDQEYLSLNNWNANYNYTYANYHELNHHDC
How it was run: as §1

ELF4 = ELF4 (Homo sapiens, UniProt Q99607 1-663); details: protein: recombinant; tags: N-terminal GST; dsDNA, one strand shown
How it was run: as §1

ELK4 = target: T3, ELK4 (Homo sapiens, UniProt P28324-2 1-405); details: protein: recombinant; tags: N-terminal GST; dsDNA, one strand shown
T3 sequence: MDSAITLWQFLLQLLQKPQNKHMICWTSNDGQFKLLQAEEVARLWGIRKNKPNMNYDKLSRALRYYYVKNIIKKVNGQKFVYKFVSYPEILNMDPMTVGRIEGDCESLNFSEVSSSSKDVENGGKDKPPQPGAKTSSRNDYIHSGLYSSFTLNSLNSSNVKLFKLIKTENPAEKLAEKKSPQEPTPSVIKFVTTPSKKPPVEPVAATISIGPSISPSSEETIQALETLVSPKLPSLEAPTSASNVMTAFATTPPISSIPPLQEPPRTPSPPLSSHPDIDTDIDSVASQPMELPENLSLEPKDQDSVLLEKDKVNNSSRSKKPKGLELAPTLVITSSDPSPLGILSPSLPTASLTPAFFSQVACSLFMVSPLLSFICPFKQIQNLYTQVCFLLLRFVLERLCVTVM
How it was run: as §1

ETV2 = target: T4, ETV2 (Homo sapiens, UniProt O00321 1-342); details: protein: recombinant; tags: N-terminal GST; dsDNA, one strand shown
T4 sequence: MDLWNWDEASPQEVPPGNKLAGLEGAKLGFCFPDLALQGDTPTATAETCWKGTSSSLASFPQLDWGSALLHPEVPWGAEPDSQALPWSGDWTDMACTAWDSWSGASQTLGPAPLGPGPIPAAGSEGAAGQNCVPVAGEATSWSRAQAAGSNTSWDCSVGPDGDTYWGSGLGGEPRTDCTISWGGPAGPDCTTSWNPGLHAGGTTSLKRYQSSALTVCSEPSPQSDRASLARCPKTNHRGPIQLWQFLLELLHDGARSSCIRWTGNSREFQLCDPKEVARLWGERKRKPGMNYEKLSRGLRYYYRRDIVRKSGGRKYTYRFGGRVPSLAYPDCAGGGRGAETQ
How it was run: as §1

ELF3 = target: T5, ELF3 (Homo sapiens, UniProt P78545 1-371); details: protein: recombinant; tags: N-terminal GST; dsDNA, one strand shown
T5 sequence: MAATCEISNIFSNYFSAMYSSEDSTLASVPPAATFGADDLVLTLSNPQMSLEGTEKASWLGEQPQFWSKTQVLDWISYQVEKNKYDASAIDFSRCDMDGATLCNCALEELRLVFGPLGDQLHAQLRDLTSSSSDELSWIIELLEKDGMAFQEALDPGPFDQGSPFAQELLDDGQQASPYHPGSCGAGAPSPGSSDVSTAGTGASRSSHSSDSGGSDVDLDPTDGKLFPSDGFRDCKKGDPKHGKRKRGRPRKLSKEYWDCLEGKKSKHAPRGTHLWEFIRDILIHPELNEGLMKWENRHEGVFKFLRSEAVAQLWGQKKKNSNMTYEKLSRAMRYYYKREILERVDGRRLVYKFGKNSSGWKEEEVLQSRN
How it was run: as §1

CRX = CRX (Homo sapiens, UniProt O43186 1-299); details: protein: recombinant; tags: N-terminal GST; dsDNA, one strand shown
How it was run: as §1

ETV1 = ETV1 (Homo sapiens, UniProt P50549 1-477); details: protein: recombinant; tags: N-terminal GST; dsDNA, one strand shown
How it was run: as §1

ERF = target: T6, ERF (Homo sapiens, UniProt P50548 1-548); details: protein: recombinant; tags: N-terminal GST; dsDNA, one strand shown
T6 sequence: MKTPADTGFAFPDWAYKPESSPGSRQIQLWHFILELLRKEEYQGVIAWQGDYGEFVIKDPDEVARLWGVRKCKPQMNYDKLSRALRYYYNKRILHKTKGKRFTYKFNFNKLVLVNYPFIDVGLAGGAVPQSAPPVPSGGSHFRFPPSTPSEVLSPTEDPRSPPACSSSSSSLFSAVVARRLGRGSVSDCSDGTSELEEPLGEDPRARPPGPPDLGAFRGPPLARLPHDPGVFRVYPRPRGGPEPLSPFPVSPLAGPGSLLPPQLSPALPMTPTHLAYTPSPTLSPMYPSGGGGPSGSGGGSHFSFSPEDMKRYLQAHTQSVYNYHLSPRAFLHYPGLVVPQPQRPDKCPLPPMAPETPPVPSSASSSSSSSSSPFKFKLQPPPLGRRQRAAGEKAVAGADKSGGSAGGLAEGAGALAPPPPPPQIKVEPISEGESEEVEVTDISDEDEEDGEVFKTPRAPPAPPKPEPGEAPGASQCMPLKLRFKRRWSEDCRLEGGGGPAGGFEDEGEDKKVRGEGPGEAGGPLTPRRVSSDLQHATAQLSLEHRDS
How it was run: as §1

ETV3L = target: T7, ETV3L (Homo sapiens, UniProt Q6ZN32 1-361); details: protein: recombinant; tags: N-terminal GST; dsDNA, one strand shown
T7 sequence: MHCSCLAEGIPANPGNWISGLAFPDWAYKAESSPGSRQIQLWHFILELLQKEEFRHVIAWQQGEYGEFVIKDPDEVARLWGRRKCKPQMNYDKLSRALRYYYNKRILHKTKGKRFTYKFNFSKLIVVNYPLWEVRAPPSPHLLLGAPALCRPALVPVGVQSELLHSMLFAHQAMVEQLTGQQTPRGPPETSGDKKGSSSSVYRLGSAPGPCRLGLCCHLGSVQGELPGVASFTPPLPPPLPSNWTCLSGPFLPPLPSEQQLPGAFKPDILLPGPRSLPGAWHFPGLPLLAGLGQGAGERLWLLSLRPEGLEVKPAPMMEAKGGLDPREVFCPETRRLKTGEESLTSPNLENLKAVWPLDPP
How it was run: as §1

ETS2 = target: T8, ETS2 (Homo sapiens, UniProt P15036 1-469); details: protein: recombinant; tags: N-terminal GST; dsDNA, one strand shown
T8 sequence: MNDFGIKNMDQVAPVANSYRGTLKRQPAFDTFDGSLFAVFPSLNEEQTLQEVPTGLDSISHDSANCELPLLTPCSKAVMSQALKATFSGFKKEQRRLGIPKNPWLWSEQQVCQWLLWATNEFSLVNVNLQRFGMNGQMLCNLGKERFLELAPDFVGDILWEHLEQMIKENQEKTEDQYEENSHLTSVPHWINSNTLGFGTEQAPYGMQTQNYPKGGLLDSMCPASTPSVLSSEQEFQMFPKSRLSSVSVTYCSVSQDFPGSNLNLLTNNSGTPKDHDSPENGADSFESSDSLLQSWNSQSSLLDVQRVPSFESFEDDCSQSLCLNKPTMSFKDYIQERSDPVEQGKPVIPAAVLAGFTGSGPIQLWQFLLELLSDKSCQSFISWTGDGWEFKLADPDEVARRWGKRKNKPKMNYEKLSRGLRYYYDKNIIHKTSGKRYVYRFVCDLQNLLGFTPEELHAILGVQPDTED
How it was run: as §1

SPDEF = target: T9, SPDEF (Homo sapiens, UniProt O95238 1-335); details: protein: recombinant; tags: N-terminal GST; dsDNA, one strand shown
T9 sequence: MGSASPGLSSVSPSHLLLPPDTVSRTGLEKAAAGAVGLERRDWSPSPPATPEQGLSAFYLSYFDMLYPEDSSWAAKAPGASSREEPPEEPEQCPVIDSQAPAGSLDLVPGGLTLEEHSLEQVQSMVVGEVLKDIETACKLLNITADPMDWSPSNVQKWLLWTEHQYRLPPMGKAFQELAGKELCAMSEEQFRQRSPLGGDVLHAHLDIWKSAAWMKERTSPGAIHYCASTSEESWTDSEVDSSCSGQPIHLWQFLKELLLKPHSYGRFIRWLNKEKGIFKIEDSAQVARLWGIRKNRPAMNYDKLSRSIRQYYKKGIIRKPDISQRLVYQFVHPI
How it was run: as §1

ETV7 = target: T10, ETV7 (Homo sapiens, UniProt Q9Y603 1-341); details: protein: recombinant; tags: N-terminal GST; dsDNA, one strand shown
T10 sequence: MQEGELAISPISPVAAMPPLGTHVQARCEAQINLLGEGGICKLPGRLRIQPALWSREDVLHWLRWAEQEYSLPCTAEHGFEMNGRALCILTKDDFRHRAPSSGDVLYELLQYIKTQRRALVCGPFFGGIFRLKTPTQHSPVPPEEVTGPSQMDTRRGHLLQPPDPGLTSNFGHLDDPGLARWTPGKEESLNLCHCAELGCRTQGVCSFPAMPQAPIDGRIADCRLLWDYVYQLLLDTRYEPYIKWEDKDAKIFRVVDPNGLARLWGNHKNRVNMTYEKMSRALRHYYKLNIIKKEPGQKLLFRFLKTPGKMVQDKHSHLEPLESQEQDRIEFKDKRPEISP
How it was run: as §1

ELF5 = target: T11, ELF5 (Homo sapiens, UniProt Q9UKW6-2 1-255); details: protein: recombinant; tags: N-terminal GST; dsDNA, one strand shown
T11 sequence: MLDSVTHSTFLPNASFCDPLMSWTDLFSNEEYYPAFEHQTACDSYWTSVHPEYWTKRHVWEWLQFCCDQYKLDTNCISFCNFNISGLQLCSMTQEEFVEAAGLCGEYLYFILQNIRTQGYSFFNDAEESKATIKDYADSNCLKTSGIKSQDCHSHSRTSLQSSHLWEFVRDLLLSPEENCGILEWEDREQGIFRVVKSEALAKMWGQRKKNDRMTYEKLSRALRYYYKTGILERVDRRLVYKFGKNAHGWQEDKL
How it was run: as §1

ETV3 = target: T12, ETV3 (Homo sapiens, UniProt P41162-2 1-143); details: protein: recombinant; tags: N-terminal GST; dsDNA, one strand shown
T12 sequence: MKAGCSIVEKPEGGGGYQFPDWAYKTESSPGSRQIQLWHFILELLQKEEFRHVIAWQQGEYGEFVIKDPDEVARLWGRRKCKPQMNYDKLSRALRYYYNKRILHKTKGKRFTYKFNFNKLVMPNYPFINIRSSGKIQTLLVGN
How it was run: as §1

ETV6 = ETV6 (Homo sapiens, UniProt P41212 1-452); details: protein: recombinant; tags: N-terminal GST; dsDNA, one strand shown
How it was run: as §1

Sequence of CRX (O43186 whole entry): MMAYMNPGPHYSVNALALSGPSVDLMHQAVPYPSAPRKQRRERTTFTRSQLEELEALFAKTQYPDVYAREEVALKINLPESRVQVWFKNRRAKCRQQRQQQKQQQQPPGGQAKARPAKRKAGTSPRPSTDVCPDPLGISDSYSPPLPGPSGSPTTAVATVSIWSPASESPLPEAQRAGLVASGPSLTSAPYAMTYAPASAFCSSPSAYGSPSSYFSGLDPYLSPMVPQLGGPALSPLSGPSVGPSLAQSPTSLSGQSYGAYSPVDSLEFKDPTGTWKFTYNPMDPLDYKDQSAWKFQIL
Sequence of ETV5 (P41161 whole entry): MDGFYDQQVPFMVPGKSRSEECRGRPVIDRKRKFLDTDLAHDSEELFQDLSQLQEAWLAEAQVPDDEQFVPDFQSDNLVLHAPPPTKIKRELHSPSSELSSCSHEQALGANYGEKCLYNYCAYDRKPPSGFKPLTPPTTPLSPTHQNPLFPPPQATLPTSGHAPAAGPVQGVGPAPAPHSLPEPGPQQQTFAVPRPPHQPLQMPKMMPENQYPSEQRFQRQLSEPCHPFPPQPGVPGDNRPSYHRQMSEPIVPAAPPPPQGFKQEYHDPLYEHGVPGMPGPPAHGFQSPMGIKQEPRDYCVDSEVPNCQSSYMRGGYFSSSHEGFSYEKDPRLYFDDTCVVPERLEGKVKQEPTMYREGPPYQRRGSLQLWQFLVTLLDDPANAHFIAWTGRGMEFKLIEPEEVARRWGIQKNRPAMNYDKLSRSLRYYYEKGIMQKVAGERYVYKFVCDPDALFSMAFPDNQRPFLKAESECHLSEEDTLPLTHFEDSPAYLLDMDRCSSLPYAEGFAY
Sequence of ELF4 (Q99607 whole entry): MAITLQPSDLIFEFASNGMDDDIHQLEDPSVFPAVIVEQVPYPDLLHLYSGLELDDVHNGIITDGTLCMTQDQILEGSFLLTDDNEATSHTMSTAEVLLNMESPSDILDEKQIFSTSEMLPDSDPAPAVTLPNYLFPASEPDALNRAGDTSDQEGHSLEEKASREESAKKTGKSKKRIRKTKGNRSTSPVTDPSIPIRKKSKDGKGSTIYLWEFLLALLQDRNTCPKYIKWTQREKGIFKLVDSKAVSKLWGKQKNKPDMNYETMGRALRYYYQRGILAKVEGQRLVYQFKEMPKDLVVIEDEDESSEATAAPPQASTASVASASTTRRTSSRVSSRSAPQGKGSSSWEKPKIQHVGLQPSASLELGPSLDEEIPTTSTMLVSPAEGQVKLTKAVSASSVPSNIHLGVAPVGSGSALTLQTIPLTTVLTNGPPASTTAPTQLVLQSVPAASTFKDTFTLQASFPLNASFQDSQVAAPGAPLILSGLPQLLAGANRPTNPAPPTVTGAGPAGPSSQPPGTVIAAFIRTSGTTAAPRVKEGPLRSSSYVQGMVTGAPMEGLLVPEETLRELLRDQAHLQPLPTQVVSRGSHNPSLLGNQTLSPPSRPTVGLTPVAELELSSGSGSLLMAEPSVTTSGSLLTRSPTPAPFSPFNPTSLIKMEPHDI
Sequence of ETV1 (P50549 whole entry): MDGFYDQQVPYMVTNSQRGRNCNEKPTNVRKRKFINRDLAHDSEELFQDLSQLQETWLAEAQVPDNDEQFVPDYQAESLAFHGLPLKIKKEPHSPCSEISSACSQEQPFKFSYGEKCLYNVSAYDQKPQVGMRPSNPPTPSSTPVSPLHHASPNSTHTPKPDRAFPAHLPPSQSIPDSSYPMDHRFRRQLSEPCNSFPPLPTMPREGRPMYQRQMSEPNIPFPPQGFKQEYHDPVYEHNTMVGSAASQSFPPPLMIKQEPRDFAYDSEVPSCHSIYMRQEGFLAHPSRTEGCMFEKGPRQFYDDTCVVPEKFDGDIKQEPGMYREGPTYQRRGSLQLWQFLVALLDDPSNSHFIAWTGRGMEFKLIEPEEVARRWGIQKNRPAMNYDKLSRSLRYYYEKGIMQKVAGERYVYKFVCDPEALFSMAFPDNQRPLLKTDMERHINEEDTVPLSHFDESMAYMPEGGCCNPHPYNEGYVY
Sequence of ETV6 (P41212 whole entry): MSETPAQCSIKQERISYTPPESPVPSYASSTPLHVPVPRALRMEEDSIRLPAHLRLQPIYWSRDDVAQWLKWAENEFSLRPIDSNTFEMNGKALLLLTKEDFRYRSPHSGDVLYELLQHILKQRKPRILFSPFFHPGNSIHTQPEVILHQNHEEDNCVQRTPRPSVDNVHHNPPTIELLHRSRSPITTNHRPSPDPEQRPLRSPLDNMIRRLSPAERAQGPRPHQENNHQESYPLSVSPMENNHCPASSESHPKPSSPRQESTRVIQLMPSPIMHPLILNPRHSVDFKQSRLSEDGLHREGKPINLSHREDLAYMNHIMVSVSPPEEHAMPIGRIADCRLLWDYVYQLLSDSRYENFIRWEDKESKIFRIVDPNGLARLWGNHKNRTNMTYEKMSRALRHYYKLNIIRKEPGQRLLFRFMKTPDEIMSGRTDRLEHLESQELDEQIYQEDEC
Sequence of HSF1 (Q00613 whole entry): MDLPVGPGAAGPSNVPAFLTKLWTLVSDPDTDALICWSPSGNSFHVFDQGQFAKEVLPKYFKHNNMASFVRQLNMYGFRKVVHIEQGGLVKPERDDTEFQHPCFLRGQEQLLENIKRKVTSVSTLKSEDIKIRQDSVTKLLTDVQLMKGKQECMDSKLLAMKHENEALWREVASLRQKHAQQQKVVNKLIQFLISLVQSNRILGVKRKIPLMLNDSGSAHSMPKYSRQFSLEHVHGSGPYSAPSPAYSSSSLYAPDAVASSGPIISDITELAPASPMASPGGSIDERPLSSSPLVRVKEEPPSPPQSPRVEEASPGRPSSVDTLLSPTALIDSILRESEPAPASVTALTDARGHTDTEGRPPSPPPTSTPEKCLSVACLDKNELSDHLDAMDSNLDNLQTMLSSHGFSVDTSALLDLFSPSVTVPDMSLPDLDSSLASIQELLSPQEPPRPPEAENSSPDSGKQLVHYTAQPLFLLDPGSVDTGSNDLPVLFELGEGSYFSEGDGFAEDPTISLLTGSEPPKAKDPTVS

Sequence: TAAAAG
- binding signal (FEV): 1.08 fold enrichment (6-mer frequency, TF over GST control)
- binding signal (ETV5): 1.19 fold enrichment (6-mer frequency, TF over GST control)
- binding signal (HSF1): 1.43 fold enrichment (6-mer frequency, TF over GST control)
- binding signal (SPIC): 1.14 fold enrichment (6-mer frequency, TF over GST control)
- binding signal (ELF4): 1.17 fold enrichment (6-mer frequency, TF over GST control)
- binding signal (ELK4): 1.2 fold enrichment (6-mer frequency, TF over GST control)
- binding signal (ETV2): 1.22 fold enrichment (6-mer frequency, TF over GST control)
- binding signal (ELF3): 1.21 fold enrichment (6-mer frequency, TF over GST control)
- binding signal (CRX): 1.72 fold enrichment (6-mer frequency, TF over GST control)
- binding signal (ETV1): 1.18 fold enrichment (6-mer frequency, TF over GST control)
- binding signal (ERF): 1.2 fold enrichment (6-mer frequency, TF over GST control)
- binding signal (ETV3L): 1.1 fold enrichment (6-mer frequency, TF over GST control)
- binding signal (ETS2): 1.18 fold enrichment (6-mer frequency, TF over GST control)
- binding signal (SPDEF): 1.08 fold enrichment (6-mer frequency, TF over GST control)
- binding signal (ETV7): 1.19 fold enrichment (6-mer frequency, TF over GST control)
- binding signal (ELF5): 1.16 fold enrichment (6-mer frequency, TF over GST control)
- binding signal (ETV3): 1.12 fold enrichment (6-mer frequency, TF over GST control)
- binding signal (ETV6): 1.23 fold enrichment (6-mer frequency, TF over GST control)
